The panel holds about 83,000 compounds, 20% with a hit somewhere; the sample as a whole holds those more often.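 Method: cells in 96-well plates; compound added at one concentration; 48 h incubation; percent growth measured; values under 10 scored active.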 A number with no mark means an inactive call. Active and inactive are the calls of the source.
Tested on: SW-620 colon
Assay: NCI-60 one-dose screen, 48 h (100 = growth as untreated, 0 = no growth, -100 = all killed)
Settings: 10 µM unless noted
Description: Growth inhibition of the SW-620 human tumor cell line is measured as a screen for anti-cancer activity. Cells are grown in 96 well plates and exposed to the test compound for 48 hours. Compounds are tested at a single concentration, which is 10^-5 M for most compounds. The reported endpoint is percent growth (GI% or GIPRCNT), where numbers from 0 - 100% represent growth inhibition, and numbers from -100% - 0 represent cell death. For example, a value of 40 represents 60% growth inhibition. A value of 0 means no net growth occurred over the course of the experiment. A value of -40 indicates 40% of cells at the beginning of the experiment died by the end of the experiment. A value of -100 means all cells are dead at the end of the experiment.
NCI-60 Human Tumor Cell Lines Screen was performed using the standard one-dose NCI protocol, which is described in more detail at https://dtp.cancer.gov/discovery_development/nci-60/default.htm.
Compounds with GIPRCNT values below 10 were considered active. Activity score was based on GIPRCNT using the following formula: […]
Score is 0 for GIPRCNT values of 100 or above, 50 for GIPRCNT values of 0, and 100 for GIPRCNT values of -100.

| Compound | growth |
| --- | --- |
| CC1(C)CC[C@]2(CO)CC[C@]3(C)C(=CC[C@@H]4[C@@]5(C)CCNCC(C)(C)[C@@H]5CC[C@]43C)[C@@H]2C1 | 21% |
| Cn1ncc(CC(=O)O)c1-n1nnc2cc(Cl)ccc2c1=O | 103% |
| COc1cc2c(cc1OC)CC[N+](CCC[N+](C)(C)C)=C2 | 113% |
| COc1ccc(C2=NN3C(C2)c2cc(Br)ccc2OC3c2ccncc2)cc1 (stereo not given) | 90.7% |
| Cn1ccnc1C(=O)/C=C/c1ccc(CC(=O)Nc2cc(F)c(F)c(F)c2)cc1 | 9% (active) |
| Cc1c(Cl)cccc1NC(=O)c1sc2nc3c(cc2c1N)CCCC3 | 19.2% |
| O=C(Nc1ccc2[nH]ncc2c1)c1csc(Nc2ccccc2)n1 | 21% |
| CN(C)c1ccc(/C=C/C2=[N+](C)c3ccccc3C2(C)C)cc1 | 37.7% |
| CCN1C(=O)N(CC)C2C1NN=c1s/c(=C\c3ccc([N+](=O)[O-])cc3)c(=O)n12 (stereo not given) | 19.8% |
| N#C/C(=C\c1cccc2cnccc12)N1N=NC2C=CC=CC21 (stereo not given) | 13.1% |
| C(CCCSC1=NCCN1)CCSC1=NCCN1 | 98.2% |
| O=C(Nc1ccccc1)Nc1ccccc1CNc1nc(Nc2ccc(OCCN3CCCC3)cc2)ncc1Cl | 73% |
| CC(C)(C#N)c1cc(C(=O)Nc2cc(Nc3ncccc3-c3ncnc4nc[nH]c34)ccc2F)cc(C(F)(F)F)c1 | 37.5% |
| COc1cc(C2=Nc3c(N)nc(N)nc3NC(c3cccc(Nc4ccnc5cc(C(F)(F)F)ccc45)c3)C2)cc(OC)c1OC (stereo not given) | 78.7% |
| COc1ccc(-c2cc(-c3ccc(N(C)C)cc3)nc(NC(=O)c3cccnc3)n2)cc1 | 101% |
| CCCNNC(=O)c1ccc(CNC(=O)/C=C/c2ccccc2)cc1 | 22.9% [2.5 µM] |
| [2H]C([2H])([2H])Oc1c(F)cccc1/C=C/C(=O)/C=C(O)/C=C/c1cccc(F)c1OC([2H])([2H])[2H] | 109% |
| O=c1c2cccc3c(N4CCOCC4)ccc(c32)c2nc3ccccc3n12 | 103% |
| Cn1cc(-c2csc(-c3cn(CCO)c4ccc(F)cc34)n2)c2cccnc21 | 29.8% |
| CCOC(=O)c1c(C)n2c(=O)cc(C)c3c(OC(C)=O)c(OC(C)=O)cc1c32 | 34.8% |

| Compound | growth |
| --- | --- |
| CN(C)c1ccc(Cc2cc(-c3ccccc3)nn(C/C(=N/O)c3ccccc3)c2=O)cc1 | 62.1% |
| COc1ccc(C(=O)/C=C/c2ccc(C)cc2)cc1S(N)(=O)=O | 21.9% |
| CO[C@H]1CC(c2ccc[nH]2)=N[C@]12O[C@@H](C)C[C@@H]1CCCCCCCc3ccc([nH]3)[C@H]12 | 21.5% |
| CCCC1Cc2cc(-n3nc(C)c4c3CC(C)(C)CC4=O)cc(NC3CCC(O)CC3)c2C(=O)N1 (stereo not given) | 20.4% |
| CSc1nc(CC(C)C)c(C#N)c(=O)n1C | 63.1% |
| Nc1nc(N)c2c(n1)NC(c1ccc3c(c1)OCO3)CC(c1cccc(Nc3ccncc3)c1)=N2 (stereo not given) | 58% |
| CCOC(=O)CSc1nc2sc3c(c2c(=O)n1-c1ccccc1)CCCCC3 | 98.1% |
| C=CC(=O)Nc1ccc2ncnc(Nc3cccc(NS(=O)(=O)CCC)c3Cl)c2c1 | 74.4% |
| COc1ccc(-c2cc(-c3ccc(Cl)cc3)c(C#N)c(=O)n2CCCCC(=O)NO)cc1 | 80% |
| Nc1nc(=O)n([C@H]2CC=C(CO)O2)cc1F | 90.5% |
| CCN(CC)CCCNc1cc(OC)cc2cccnc12 | 101% |
| O=C(CSc1nc(-c2ccccc2)cn1-c1ccc(Cl)cc1)c1ccc([N+](=O)[O-])cc1 | 73.8% |
| O=c1ccc2c(ccc3ncccc32)o1 | 115% |
| CC1=C([Se]CC(OC(=O)[C@@H](CO)NC(=O)OC(C)(C)C)C(=O)NCCCCCC(=O)OCc2ccccc2)C(=O)c2ccccc2C1=O (stereo not given in full) | -42% (active) |
| N#C/C(=N\Nc1ccccc1)C(=O)Nc1cc(-c2ccccc2)nn1-c1ccccc1 | 20.2% |
| COc1cc(OCc2cccc(-c3ccccc3)c2C)cc(OC)c1CN1CCCCC1C(=O)NCCOCCOCCN (stereo not given) | 61.2% |
| O=C(CNc1ncco1)Nc1ccc(S(=O)(=O)c2ccc(NC(=O)CNc3ncco3)cc2)cc1 | -82% (active) |
| Oc1ccc(C(c2ccc(O)cc2)c2ccc(Cl)cn2)cc1 | 106% |
| COc1nc2ccccc2cc1/C=C1/C=C(c2ccccc2)NC1=O | 27.7% |
| COc1ccc(-c2ccc(-c3ccc(C(=N)N)o3)o2)cc1 | 12.9% |
